Results on one compound are retold here after PubChem BioAssay AID2284116 (EPA ToxCast).

Activity calls are given as the source filed them. Rule for the calls: active = hit-call score of the fitted dose curve at least 0.9, where 1 is the maximum; inactive = score below 0.9.

Chain of human Matrix Metallopeptidase 9 (MMP9), MMP9 (gene 4318) (P14780 whole entry, looked up): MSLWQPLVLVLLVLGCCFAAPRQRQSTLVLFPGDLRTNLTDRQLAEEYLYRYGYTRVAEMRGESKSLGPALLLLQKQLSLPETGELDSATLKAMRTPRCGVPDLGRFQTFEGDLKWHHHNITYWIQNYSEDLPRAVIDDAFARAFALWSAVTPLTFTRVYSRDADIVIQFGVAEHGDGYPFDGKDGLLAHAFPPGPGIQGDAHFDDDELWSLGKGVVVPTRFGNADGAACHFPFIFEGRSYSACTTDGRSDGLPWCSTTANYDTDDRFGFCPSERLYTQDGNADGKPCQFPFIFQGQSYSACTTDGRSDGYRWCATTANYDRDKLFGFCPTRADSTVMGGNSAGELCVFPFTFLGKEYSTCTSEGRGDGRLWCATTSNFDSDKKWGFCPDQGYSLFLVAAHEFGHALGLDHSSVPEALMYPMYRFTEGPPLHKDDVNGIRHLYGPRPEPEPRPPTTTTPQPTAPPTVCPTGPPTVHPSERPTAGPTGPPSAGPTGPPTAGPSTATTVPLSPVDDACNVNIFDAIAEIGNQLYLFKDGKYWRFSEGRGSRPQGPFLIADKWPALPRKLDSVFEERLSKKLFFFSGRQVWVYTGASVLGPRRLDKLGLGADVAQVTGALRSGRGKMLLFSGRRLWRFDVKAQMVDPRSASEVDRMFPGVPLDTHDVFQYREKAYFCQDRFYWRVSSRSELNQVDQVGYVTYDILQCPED

This assay addresses human Matrix Metallopeptidase 9 (MMP9), MMP9 (gene 4318) (UniProt P14780). Kind of assay: ERF_FR_ENZ_hMMP9: Eurofins (ERF) Enzymatic LeadHunter Assay for human Matrix Metallopeptidase 9 (MMP9). The protocol: ERF_FR_ENZ_hMMP9 is a biochemical, single-readout assay that uses extracted gene-proteins in a cell-free assay. Measurements were taken 1.5 hour after chemical dosing in a 96-well plate. See MMP9 Human Matrix Metallopeptidase Enzymatic Assay, Cerep.ERF_FR_ENZ_hMMP9 is an assay component calculated from the ERF_FR_ENZ_hMMP9 assay. It is designed to measure enzyme activity using a type of enzyme reporter as detected by fluorescence intensity with fluorimetry technology.Data from the assay component ERF_FR_ENZ_hMMP9 was analyzed at the assay endpoint, ERF_FR_ENZ_hMMP9, in the positive analysis fitting direction relative to DMSO as the negative control and baseline of activity. Using a type of enzyme reporter, loss-of-signal activity can be used to understand changes in enzymatic activity as they relate to gene MMP9. To generalize the intended target to other relatable targets, this assay endpoint is annotated to the protease intended target family, where the subfamily is matrix metallopeptidase.
[…] are incubated for 60 minutes at room tempreature with Mca-PLGL-Dap(Dnp)-AR-NH2 (7.5 uM) as sunstrate and […] as control inhibitor. Test Sample Requirements: Minimum for 1) Screen: 60 ul of 10 mM stock -OR- 1 mg (pre-weighed) for 10 uM final testing. 2) Dose Response: 90 ul of 10 mM stock -OR- 1 mg (pre-weighed) for a top concentration at 10 uM.
`O=C(/C=C/c1ccc(O)cc1)CC(=O)/C=C/c1ccc(O)cc1`: the compound was classed as inactive.
